Hits are enriched below; roughly 2.2% of the tested compounds scored in any of these assays.
ZTA DNA inh: ZTA (EBV) inhibition in EBNA-1 counter-screen | inhibition, % at 11 µM | ZTA-DNA binding, fluorescence polarization | actives 0.15% (n = 320,000); in the data active = inhibition above about 33%
Target sequence (P03206 whole entry, looked up): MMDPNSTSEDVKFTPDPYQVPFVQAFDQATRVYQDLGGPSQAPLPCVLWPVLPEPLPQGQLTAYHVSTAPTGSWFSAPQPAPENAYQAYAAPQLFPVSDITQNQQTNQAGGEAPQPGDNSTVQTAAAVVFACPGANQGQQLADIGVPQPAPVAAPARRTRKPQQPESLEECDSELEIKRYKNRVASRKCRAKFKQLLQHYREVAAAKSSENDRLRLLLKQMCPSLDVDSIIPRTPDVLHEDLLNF
NALP3 yeast inh: NALP3 inflammasome inhibitors in reconstituted yeast, primary screen, luminescence, uHTS. Yeast reconstituted NLRP3/ASC/caspase-1, beta-gal luminescence, 24 h. inhibition, % at 10 µM. actives 0.39% (n = 330,000). AID 2825, 2010;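 active = inhibition of 50% or more; inactive = inhibition below 50%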
PolyA inh: polyadenylation inhibitors in yeast reporter cells, primary screen, luminescence, S. cerevisiae; AID 1875, 2009; actives 0.02% (n = 300,000); S. cerevisiae SKY197-pL101 polyadenylation reporter, beta-gal luminescence; efflux-impaired pdr1/pdr3 knockout yeast; score 100 = 6 SD above DMSO; activity score, % at 12 µM;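 active = lowest replicate activity score at least 50, where 100 means six control SD above control mean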;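 note: yeast exposed to compound for 9 h at 30 °C; higher score means more reporter readthrough which indicates perturbed polyadenylation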
EBNA-1 inhibitor: EBNA-1 DNA-binding inhibitors, primary screen, biochemical, fluorescence polarization; inhibition, % at 14.8 µM; actives 0.34% (n = 300,000); in the data active = inhibition above about 28%
NALP1 yeast inh: NALP1 inflammasome inhibitors in reconstituted yeast, colorimetric, S. cerevisiae, triplicate retest. S. cerevisiae NALP1/ASC/caspase-1 growth, X-gal OD620, 72 h. inhibition, % at 10 µM. actives 0.61% (n = 280,000). AID 2071, 2009; in the data active = inhibition mostly above about 24%, no sharp cut-off; inactive = mostly below about 32%
dFosB activator: activators of delta FosB homodimer, primary screen, biochemical, fluorescence polarization, TAMRA-CDK5 oligo, single point; Protein FosB (Mus musculus), P13346; purified delta FosB; percent of positive-control signal above neutral wells; activation, % at 25 µM; actives 0.99% (n = 340,000); AID 493131, 2011;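 active = mean activation above about 17%, with every replicate also reaching it, limit read from the data, passing the limit was not always enough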
Target sequence (P13346 whole entry, looked up): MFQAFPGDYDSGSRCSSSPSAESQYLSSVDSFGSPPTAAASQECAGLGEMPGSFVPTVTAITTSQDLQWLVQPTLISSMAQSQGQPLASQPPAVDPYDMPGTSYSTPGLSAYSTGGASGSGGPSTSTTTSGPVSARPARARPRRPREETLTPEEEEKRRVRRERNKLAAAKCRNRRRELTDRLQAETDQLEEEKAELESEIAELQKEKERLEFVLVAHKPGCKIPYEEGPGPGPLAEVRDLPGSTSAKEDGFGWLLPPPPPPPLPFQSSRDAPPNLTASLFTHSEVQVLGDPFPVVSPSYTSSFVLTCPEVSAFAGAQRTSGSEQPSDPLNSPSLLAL
Numbers stand for hits; n = inactive; x = no result shown.

SMILES	ZTA DNA inh	NALP3 yeast inh	PolyA inh	EBNA-1 inhibitor	NALP1 yeast inh	dFosB activator
CCN(CC)c1ccc(NC(=O)c2cccc(C)c2OC)c(C)c1	n	n	x	n	29.1	n
COc1ccc(NC(=O)CN(C)C(=O)CNC(=O)c2sc3ccccc3c2Cl)cc1	n	n	x	x	x	n
CCN(CC(=O)Nc1c(F)cccc1F)C(=O)c1ccc(N2CCCCC2)c([N+](=O)[O-])c1	n	n	n	n	n	n
CCC(C)NS(=O)(=O)c1ccc(S(=O)(=O)N(CC(=O)Nc2ccccc2)Cc2ccco2)cc1 (centres undefined)	n	n	n	n	42	n
c1ccc(-c2nc3ccccc3[nH]2)cc1	n	n	n	n	n	n
Oc1c(N=Nc2ccc(F)cc2)ccc2ccccc12	n	n	n	n	n	n
CCOC(=O)c1nncc(-c2ccccc2)n1	n	n	x	x	x	n
O=C(N/N=C/c1cccc(O)c1)c1cc(-c2ccc3c(c2)OCO3)n[nH]1	n	n	n	n	n	41.2
O=C(O)c1ccc(COc2ccccc2[N+](=O)[O-])o1	n	n	n	n	n	n
O=C1c2ccccc2C(=O)c2c1ccc(C(=O)N1CCCCC1)c2NCCO	n	n	n	n	n	n
CC(C)Cc1nnc(NC(=O)CCC(=O)NC2CC2)s1	n	n	n	n	37.6	n
CCOC(=O)C(=CNNc1c(C)csc1C(=O)OC)C(=O)OCC	n	n	n	n	n	n
COc1ccc(-n2c(C)cc(-c3csc(N)n3)c2C)cc1	n	n	n	n	x	25.0
COc1ccccc1C(=O)C1CCCN(C(=O)c2ccccc2C(C)=O)C1 (centres undefined)	x	n	n	x	27	n
O=C(Nc1ccncc1)C1CCN(S(=O)(=O)c2cccc(C(F)(F)F)c2)CC1	n	n	x	x	x	n
C=CCN(C(=O)CNS(=O)(=O)c1ccccc1)C(C(=O)NCCOC)c1cccnc1 (centres undefined)	n	n	n	n	n	n
C(=C/c1nccc2c1[nH]c1ccccc12)/c1ccc2c(c1)OCO2	x	x	n	x	n	64.2
COc1ccc(OC)c(C(=O)C(=O)c2cc(OC)ccc2OC)c1	x	x	x	x	x	n
O=C(O)c1cccnc1SCc1cccc(Br)c1	n	n	n	n	n	n
COc1ccc(-c2sc3cc4c(cc3c2C#CC2(N)CCCCC2)OCO4)cc1	n	n	x	x	x	66.8
OCCN1CCN(c2ncnc3c2sc2nc(N4CCOCC4)c4c(c23)CCC4)CC1	n	n	n	n	n	20.2
COCCCN1CCN(C2Cc3ccccc3Sc3ccc(Cl)cc32)CC1 (centres undefined)	n	n	n	n	53.6	n
O=C(Nc1cccc(C(F)(F)F)c1)c1cc2ncc(Br)cn2n1	n	n	n	n	n	n
Cc1nc(N)nc(N)c1CCCc1ccc(Cl)c(Cl)c1	n	n	n	n	x	26.7
Cc1cc(=O)oc2cc(OCC(=O)NCCc3nc4ccccc4[nH]3)ccc12	n	n	n	n	38.3	n
SMILES	ZTA DNA inh	NALP3 yeast inh	PolyA inh	EBNA-1 inhibitor	NALP1 yeast inh	dFosB activator
NS(=O)(=O)c1ccc(NS(=O)(=O)c2ccc(NC(=O)C3CC3)cc2)cc1	n	n	n	n	n	n
COCCN(C(=O)COC(=O)/C=C/c1ccc2ccccc2n1)c1c(N)n(Cc2ccccc2)c(=O)[nH]c1=O	n	n	n	n	n	n
COC(=O)c1ccc2c(=O)n(CCCCCC(=O)NCc3ccccc3)c(=O)[nH]c2c1	n	n	n	n	n	n
Cc1cc(C)cc(N2C(=O)CC(Sc3ncn[nH]3)C2=O)c1 (centres undefined)	n	n	n	n	57.5	n
COc1ccc(C2N(c3cc(Cl)ccc3OC)C(=O)C3CCCN32)cc1 (centres undefined)	n	n	n	n	41	n
CCN(CC(=O)NC1CCS(=O)(=O)C1)c1ccc(S(=O)(=O)N(CC)CC)cc1[N+](=O)[O-] (centres undefined)	x	n	x	x	x	n
CN(CC(=O)Nc1cccc(F)c1)C(=O)COc1cccc2c1OC(C)(C)C2	n	n	n	n	31.5	n
CCOC(=O)/C(C#N)=C1/CCCCCN1C	n	n	n	n	n	n
CSc1ccc(CN2CCC(CO)(Cc3ccc(Cl)cc3)CC2)cc1	n	n	n	n	28.3	n
COc1ccc2cc(S(=O)(=O)NC3CC(C)(C)NC(C)(C)C3)ccc2c1	n	n	n	n	n	n
Cc1cc(OC(=O)C(C)(C)C)c([N+](=O)[O-])c(=O)[nH]1	n	n	n	n	34	n
CCN(C[C@H]1N[C@@](CC)(C(=O)OC)[C@H]2C(=O)N(C)C(=O)[C@@H]12)S(=O)(=O)c1ccc(F)cc1	x	n	x	x	x	n
CC(=O)N(c1ccc(C(F)(F)F)cc1)S(=O)(=O)c1ccc(N2C(=O)CCC2=O)cc1	n	n	n	n	31.7	n
CC(C)CC(=O)/C(=C\c1ccc(Cl)cc1Cl)n1cncn1	x	x	n	x	111.6	n
Cc1cccc(NC(=O)C2CC(=O)n3cnnc3S2)c1 (centres undefined)	n	n	n	n	40.4	n
COc1cc(OC)c(-c2c3cc(O)c(=O)cc-3oc3cc(O)c(O)cc23)cc1OC	n	n	x	n	n	21.9
COC(=O)c1c(O)c2ccccc2[nH]c1=O	n	n	n	n	n	n
O=C(C1=C[C@H](c2coc3ccccc3c2=O)C[C@H](OCc2ccc(CO)cc2)O1)N1CCN(Cc2ccc3c(c2)OCO3)CC1	n	n	n	n	20.5	n
Cc1ccc(-c2csc(N3CCN(c4cc5c(cc4Cl)nc(-c4ccncc4)n5CCN4CCCCC4)CC3)n2)cc1	n	n	n	n	n	22.4
CCSc1nnc(Cc2cc(=O)[nH]c(=O)[nH]2)n1-c1cc(C)ccc1C	n	n	n	n	28	n
CN1CCN(c2ccc(Nc3ccnc4cc(Cl)ccc34)cc2)CC1	n	n	n	n	x	56.8
O=C(N/N=C/c1ccccc1)c1cc(-c2ccc3c(c2)OCO3)n[nH]1	n	n	n	n	n	n
O=C(Nc1ccc2c(c1)OCO2)c1cc2ncc(Br)cn2n1	x	x	n	x	n	27.6
COc1cccc(CNCCc2c[nH]c3ccccc23)c1OCc1ccc(F)cc1	n	n	n	n	n	n
c1ccc(CN2CCN(c3nc(NCc4ccco4)c4ccccc4n3)CC2)cc1	n	n	n	n	n	27.9

Screening data (PubChem)
